Cycloheximide cs: counter-screen hit for Shiga toxin inhibitors, cycloheximide | cell reporter, cycloheximide protein synthesis inhibition counterscreen | max response, % | 300,000 compounds, 12% hits; in the data active means max response mostly above about 13%, no sharp cut-off; inactive means mostly below about 14%; further: read at 38.3 µM for the half of the compounds with a filed dose; 0% is about no effect
Pf growth 48h: inhibits P. falciparum growth in the first generation, 48 h; Potency, µM (highest dose often 28.7 µM), for the others: at the top dose activity change, negative = inhibition, actives largely listed as inhibitors; P. falciparum luciferase growth in erythrocytes, 48 h; 310,000 compounds, 5.9% hits; further: potency means the concentration at half of the fitted maximal effect; on the % scale 0 is the no-effect control and ±100 the full control effect
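Cell-based growth assay: transgenic P. falciparum expressing firefly luciferase, cultured in red cells within RPMI 1640 containing 0.5% w/v Albumax, 24 mM bicarbonate and gentamycin. A drop in luciferase activity indicates inhibition.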
AMA1-RON2 inh: inhibitors of Plasmodium falciparum AMA1-RON2 interaction; 360,000 compounds, 0.2% hits; AlphaScreen AMA1-biotinylated RON2 peptide binding; Potency, µM (highest dose often 58.2 µM), without a hit: at the top dose activity change, negative = inhibition, hits mostly inhibitors;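 further: potency means the concentration at half of the fitted maximal effect; 0% = vehicle wells and -100% = peptide control; nearly all actives have a fitted effect of over 45% in size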
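AMA1 (3D7) with his tag at 25 nM final met compounds first, then biotinylated RON2 peptide at 25 nM; detection used donor plus acceptor beads, 10 µg/mL apiece, read by AlphaScreen after 30 min at room temperature.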
Pf growth 96h: inhibits malaria parasite growth, 96 h | P. falciparum luciferase reporter growth, 96 h | Potency, µM (series often up to 28.7 µM), for the others: at the top dose activity change, negative = inhibition, usual class: inhibitors | 320,000 compounds, 6.9% hits | AID 504834; further: potency means the concentration at half of the fitted maximal effect; on the % scale 0 is the no-effect control and ±100 the full control effect
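Delayed-death screen, second-generation endpoint: infected erythrocytes, 2% hematocrit, 0.05% parasitemia final; 96 hours at 37 C, 5% CO2; luciferase detection reagent; luminescence decrease equals reduced growth.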
HCV inh: blocks hepatitis C virus; Potency, µM (highest dose often 41.8 µM), without a hit: at the top dose activity change, negative = inhibition, usual class: inhibitors; 340,000 compounds, 3.4% hits; AID 651820; Huh7.5.1 HCVcc-Cre infection, luciferase reporter, 44 h; further: potency means the concentration at half of the fitted maximal effect; on the % scale 0 is the no-effect control and ±100 the full control effect
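HCVcc-Cre virus at an moi near 0.5 was added right after compound to cells cultured 4 h from seeding (1,000 cells/well). Luciferase activity was determined 44 h later, 15 min after substrate addition at RT.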
Shiga toxin inh: Shiga toxin inhibition; Vero cells, Shiga toxin protein synthesis inhibition reporter; inhibition, % at 38.7 µM; 290,000 compounds, 9.2% hits; in the data active means inhibition mostly above about 28%, no sharp cut-off; inactive means mostly below about 43%; further: 0% is about no effect
Active calls of the source: *; ? = inconclusive; . = no result shown; ! = a repeat was not active. The list is not random: actives were taken first. Their share in the collection is about 21%. Unless noted, the call rests on the fitted dose curve; in most records, active means well fitted curve in the direction sought with a large enough effect; inconclusive means small, poorly fitted or top-dose-only effect, or another doubt; inactive means no such curve, though single readings can be large; an effect the other way counts as inactive or inconclusive.

SMILES	Cycloheximide cs	Pf growth 48h	AMA1-RON2 inh	Pf growth 96h	HCV inh	Shiga toxin inh
CC1(C(=O)OCC(=O)Nc2nc(-c3ccc(F)c(F)c3)cs2)CC1(Cl)Cl (stereo not drawn)	12.5	4.9%	-20.4%	34.8%	?	53.8*
Cc1cccc2cc(CN(Cc3cccnc3)C(=O)c3cccs3)c3nnnn3c12	1.1	5.1%	.	4.3%	.	-21.0
Cn1nc(SCc2ccccc2)c(=O)[nH]c1=O	.	.	1.7%	.	.	.
COC(=O)c1ccc(OCC2c3cc(OC)c(OC)cc3CCN2C(C)=O)cc1 (stereo not drawn)	4.1	?	4.9%	?	?	-11.6
COc1cc(-c2nnn(Cc3ccccc3C)n2)cc(OC)c1OC	-1.2	-16.2%	1.1%	6.4%	?	-2.0
Nc1nn(-c2ccccc2)c2ccc([N+](=O)[O-])cc12	26.1*	54.2%	-1.5%	?	5.5%	33.7
CSc1nnc(-c2ccccc2Cl)n1N	8.8	4.6%	-1.1%	10.4µM*	9.5%	-16.1
Cc1cc(Br)c(NC(=O)CN2C(=O)NC3(CCOc4ccccc43)C2=O)c(Br)c1 (stereo not drawn)	.	.	-5.2%	.	.	.
CCOC(=O)c1cc(-c2ccccc2)n(CCC(=O)N2CCN(c3ccccn3)CC2)c1C	-5.0	?	-14.5%	13.1µM*	2.5%	-9.7
CCCc1nnc(NC(=O)c2c(O)c3c([nH]c2=O)CCCC3)s1	-1.3	3.6%	11.0%	25.7%	0.4%	-18.5
CC(C)(C)c1ccc(/C=C/C(=O)N2CCc3ccccc3C2)cc1	-1.2	0.928µM*	-0.2%	0.738µM*	-10.9%	-7.3
CCc1ccc(C(C)NC(=S)NC2CCCCC2)cc1 (stereo not drawn)	-1.9	?	41.7%	61.3%	?	-1.2
COc1cccc2[nH]c3c(N4CCC5(CC4)OCCO5)ncnc3c12	11.4	21.1%	0.0%	-0.3%	0.4%	10.6
OC(c1ccc(Cl)c(Cl)c1)c1ncc(-c2ccccc2Cl)[nH]1 (stereo not drawn)	.	.	-11.0%	.	.	.
CC1(C)OC(=O)C=C(CC2NS(=O)(=O)OC3CCCCC23)O1 (stereo not drawn)	-0.7	2.1%	-10.7%	77.8%	2.51µM*	-1.7
CC(OC(=O)/C=C/c1cccc(F)c1)C(=O)NC1CCCCC1C (stereo not drawn)	0.6	2.9%	-5.4%	31.8%	2.8%	-5.6
Cc1cc2oc(=O)cc(CN3CCN(S(=O)(=O)c4ccc5c(c4)OCCO5)CC3)c2cc1C	-1.5	?	1.1%	?	7.08µM*	-8.3
Nc1ccc(O)c2c(=O)cc(-c3ccccc3Cl)oc12	45.0*!	1.8%	-2.2%	-33.7%	-14.5%	61.5*
O=C(O)c1cc(S(=O)(=O)Nc2ccc(N3CCCCC3)cc2)ccc1Cl	-6.7	19.5%	-8.7%	-6.2%	10.4%	-21.4
COc1cc(C(=O)OCC(=O)NC2CC2)ccc1OCCC(C)C	.	?	4.6%	?	11.3%	.
CCOC(=O)c1sc(=NC(=O)c2ccccc2)n(C)c1C	35.9*	462.2%	6.4%	89.9%	-8.8%	89.5*
NS(=O)(=O)c1ccc(CCNC(=O)COC(=O)C2CCN(c3ccc(C(F)(F)F)cn3)CC2)cc1	.	6.3%	-14.4%	0.0%	5.6%	.
COc1ccc(COC(=O)C2=C(C)NC(=O)NC2c2cc(Br)c(O)c(OC)c2)cc1 (stereo not drawn)	-0.8	0.0%	-2.8%	?	-20.0%	-12.7
O=C(N/N=C/c1ccc(N2CCCCC2)o1)C(O)(c1ccccc1)c1ccccc1	1.0	13.1µM*	.	?	6.9%	-3.9
Cc1ccc(C(=O)CC(=O)c2ccccc2)cc1	48.4*	44.5%	100.6%	3.7µM*	3.7%	66.3*
SMILES	Cycloheximide cs	Pf growth 48h	AMA1-RON2 inh	Pf growth 96h	HCV inh	Shiga toxin inh
CCOc1ccc(-c2cc3cc(OC)c(OC)cc3c(C)n2)cc1	8.7	-14.2%	-14.2%	35.8%	?	20.0
COc1ccc(C(=O)/C=C/Nc2ccc([N+](=O)[O-])cc2C)cc1OC	5.1	5.0%	8.6%	0.0%	?	13.9
COc1ccc(Cc2nnc(NC(=O)c3ccccc3Cl)s2)cc1OC	-1.0	-14.2%	-12.8%	?	-9.1%	-1.6
COc1cccc(CNC(=O)CCl)c1	8.0	?	0.9%	10.4µM*	31.4%	11.3
Cc1ccc(C2=NN(C(=O)CNCCO)C(c3cccs3)C2)cc1 (stereo not drawn)	42.4*	?	74.9%	?	-28.6%	47.0
O=C(c1ccccc1)C(O)c1ccccc1 (stereo not drawn)	.	?	8.5%	9.53µM*	?	.
Cc1ccccc1C(=O)/C=C1/SCC(=O)N1C	-2.5	13.7%	2.7%	49.5%	1.0%	34.9
COC(=O)c1ccc(N2C(=O)CC(N3CCOCC3)C2=O)cc1 (stereo not drawn)	-3.4	0.8%	8.2%	-20.0%	1.9%	-16.3
Cc1ccn2cc(CNS(=O)(=O)c3cccs3)nc2c1	22.7*	79.4%	5.5%	36.6%	-17.1%	46.0*
COc1ccccc1CCNC(=O)C(=O)c1cn(CC(=O)N2CCCC2)c2ccccc12	33.4*	-4.2%	2.5%	?	12.2%	64.1*
CCOC(=O)C(C)Sc1nnc(-c2c[nH]c3ccccc23)n1C (stereo not drawn)	11.1	.	-1.9%	?	11.3%	10.0
CCc1nn(C(C)C(=O)NCCc2ccccc2)c(=O)c2cc3occc3n12 (stereo not drawn)	11.4	7.2%	10.5%	?	-29.2%	11.4
Cc1ccc(C(=O)/C=C/Nc2ccccn2)cc1	.	.	-4.5%	.	?	.
O=C(N/N=C/c1ccc(N2CCOCC2)o1)c1cccc(F)c1	34.2*	20.0%	96.2%	30.7%	-5.4%	84.5*
Clc1cccc(Cl)c1NC1=NCCN1	0.6	-14.0%	.	12µM*	.	1.8
O=C1c2ccccc2C(=O)N1CCC(=O)N1CCc2ccccc21	.	.	-7.1%	.	-0.4%	.
CCOC(=O)Cc1cc(-c2ccc(O)cc2)nc2ccc3ccccc3c12	22.3	?	0.2%	11.7µM*	?	82.9*
Cn1ccc(C(=O)NC(=S)N2CCSCC2)n1	12.2*	-14.3%	39.5%	32.5%	6.4%	12.1
O=C(c1ccccc1)c1c[nH]c2ccccc12	34.7*	?	4.6%	-30.0%	10.3%	63.6*
O=S(=O)(c1ccc(OC(F)(F)F)cc1)N1CCCC(N2CCOCC2)C1 (stereo not drawn)	-3.5	-0.2%	14.8%	224.1%	?	-3.2
O=C(NCc1ccccn1)C1COc2ccccc2O1 (stereo not drawn)	-1.6	7.2%	53.2%	.	4.2%	-9.0
CCN(CC(=O)Nc1c(F)cccc1F)C(=O)COc1cccc2c1OC(C)(C)C2	.	-3.4%	3.2%	?	4.2%	.

Screening results (PubChem)
